# Measurements taken from PubChem BioAssay (EPA / NIEHS).
# Results filed as inconclusive are left out. Active and inactive are the calls of the source. The calls were made as follows: active = hit-call score of the fitted dose curve at least 0.9, where 1 is the maximum; inconclusive = response in the unintended direction; inactive = score below 0.9.
# Molecular target: AR (gene 367) (UniProt P10275)
# Experiment: ACEA_AR_agonist_80hr: ACEA Biosciences xCELLigence Real-Time Cell Analysis on Androgen Receptor Agonism for Proliferation (AID 2283783);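 also: hits increase impedance growth signal above DMSO baseline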
# How it was run: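 Eight concentrations, 1:4 serial dilution from a 100 uM final top, in biological duplicate. Impedance-based real-time growth of 22Rv1 cells after overnight baseline, recorded hourly and read at 80 hours. Controls: testosterone, MG132, assay media.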
# AR (gene 367), sequence (P10275 whole entry, looked up): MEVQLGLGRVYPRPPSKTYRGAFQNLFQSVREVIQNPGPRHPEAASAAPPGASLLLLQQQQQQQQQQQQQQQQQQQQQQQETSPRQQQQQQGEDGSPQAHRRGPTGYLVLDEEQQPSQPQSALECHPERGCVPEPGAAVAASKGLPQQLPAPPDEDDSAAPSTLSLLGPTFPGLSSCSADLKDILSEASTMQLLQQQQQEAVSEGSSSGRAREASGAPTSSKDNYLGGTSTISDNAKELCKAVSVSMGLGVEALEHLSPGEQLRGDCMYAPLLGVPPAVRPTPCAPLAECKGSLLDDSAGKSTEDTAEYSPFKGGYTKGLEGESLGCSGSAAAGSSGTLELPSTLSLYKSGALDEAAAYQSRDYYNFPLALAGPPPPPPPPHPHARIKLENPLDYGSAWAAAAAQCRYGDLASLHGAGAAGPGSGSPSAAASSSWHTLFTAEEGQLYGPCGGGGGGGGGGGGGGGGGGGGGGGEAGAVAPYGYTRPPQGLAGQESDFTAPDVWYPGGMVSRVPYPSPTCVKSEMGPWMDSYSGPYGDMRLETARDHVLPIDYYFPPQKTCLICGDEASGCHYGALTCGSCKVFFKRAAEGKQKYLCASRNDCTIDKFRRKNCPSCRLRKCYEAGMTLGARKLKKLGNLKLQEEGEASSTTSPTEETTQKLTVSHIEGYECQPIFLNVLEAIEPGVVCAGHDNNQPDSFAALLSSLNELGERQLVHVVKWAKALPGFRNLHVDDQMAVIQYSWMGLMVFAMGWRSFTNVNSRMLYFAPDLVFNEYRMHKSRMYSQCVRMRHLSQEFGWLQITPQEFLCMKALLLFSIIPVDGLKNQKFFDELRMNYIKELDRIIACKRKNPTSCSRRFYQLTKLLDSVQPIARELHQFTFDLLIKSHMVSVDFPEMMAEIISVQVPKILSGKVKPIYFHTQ
row,SMILES,outcome
1,NC(=NCCCCCCN=C(N)/N=C(\N)Nc1ccc(Cl)cc1)/N=C(\N)Nc1ccc(Cl)cc1,inactive
2,O=C(c1ccccc1)c1ccccc1,inactive
3,CCCCCCC(C)(C)C(=O)O,inactive
4,CN(Cc1cnc2nc(N)nc(N)c2n1)c1ccc(C(=O)N[C@@H](CCC(=O)O)C(=O)O)cc1,inactive
5,CCCCCCc1ccc(N)cc1,inactive
6,CN(C)CCOC(c1ccccc1)c1ccccc1,inactive

# Test system: not listed separately
# Experiment: STM_H9_NormalizedViability: Cytotoxicity Assessment at 120 hours in the Stemina devTOX quickPredict H9 human embryonic stem cell (hESC)-based Assay (AID 2283784)
# How it was run: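 Viability endpoint: background-corrected CellTiter-Fluor RFU expressed relative to the 0.1% DMSO mean on each plate. Undifferentiated H9 cells were treated with daily re-dosing and media change, and loss of signal was fitted.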
SMILES,outcome,AC50
O=C(c1ccccc1)c1ccccc1,inactive,
CC1=CC(=O)c2ccccc2C1=O,inactive,
CCCCc1oc2ccccc2c1C(=O)c1cc(I)c(OCCN(CC)CC)c(I)c1,,4.41 µM (active)
Cc1[nH]nc2c1N=C(c1ccccc1Cl)c1cc([N+](=O)[O-])ccc1N2,,1.99 µM (active)
CC(C)(C)c1ccc(O)c(O)c1,,86.5 µM (active)
CN(Cc1cnc2nc(N)nc(N)c2n1)c1ccc(C(=O)N[C@@H](CCC(=O)O)C(=O)O)cc1,,0.0867 µM (active)
C=Cc1ccc(O)c(OC)c1,,77.6 µM (active)
CCCCC(CC)C(=O)O (centres undefined),inactive,
Cn1sccc1=O,inactive,
Oc1c(Cl)cc(Cl)cc1Sc1cc(Cl)cc(Cl)c1O,inactive,
CN(C)CCOC(c1ccccc1)c1ccccc1,,8.23 µM (active)
O=C(CCCN1CCC(O)(c2ccc(Cl)cc2)CC1)c1ccc(F)cc1,inactive,
OCC(CO)(CBr)CBr,inactive,
